According to PubChem BioAssay (EPA / NIEHS):
Results filed as inconclusive are left out. Activity calls are given as the source filed them. Rule for the calls, unless noted: active = hit-call score of the fitted dose curve at least 0.9, where 1 is the maximum; inconclusive = response in the unintended direction; inactive = score below 0.9.

Legend:
[1] = target: Cellular tumor antigen p53 (Homo sapiens) (UniProt P04637); test: TOX21_p53_BLA_p2_ratio: Tox21 HCT-116 p53 Agonism Beta-lactamase Assay, Ratio, Phase 2 (AID 2283592)
Summary of the method: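 Plated HCT116 p53-bla cells (4000/well) received compound after 5 h, then 16 h at 37C/5% CO2. CCF4-AM added, 2 h RT. Ratio of 460 to 530 nm emission taken as the p53 reporter signal.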

[2] = TOX21_p53_BLA_p3_viability: Viability Assessment in the Tox21 HCT-116 p53 Agonism Beta-lactamase Assay, Phase 3 (AID 2283593);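 note: cells exposed to compound for 16 h before reading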
Summary of the method: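 Cellular ATP was quantified by CellTiter-Glo luminescence, read after 30 min at room temperature. Beforehand, HCT116 cells (4000/well) received compound 5 h post-seeding, 217-fold diluted from DMSO, then incubated 16 h at 37C.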

[3] = TOX21_p53_BLA_p4_viability: Viability Assessment in the Tox21 HCT-116 p53 Agonism Beta-lactamase Assay, Phase 4 (AID 2283597);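 note: hits lower the luminescence signal meaning cytotoxicity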
Summary of the method: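 Readout: ATP luminescence (CellTiter-Glo), measured 30 min after reagent addition at RT. The reagent followed a 2 h CCF4-AM incubation, and the cells had been exposed to compound for 16 h at 37C.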

[4] = target: Cellular tumor antigen p53 (Homo sapiens) (UniProt P04637); test: TOX21_p53_BLA_p5_ratio: Tox21 HCT-116 p53 Agonism Beta-lactamase Assay, Ratio, Phase 5 (AID 2283599)
Summary of the method: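 Beta-lactamase reporter ratio (blue 460 nm over green 530 nm, 405 nm excitation) after 2 h CCF4-AM loading, in HCT-116 cells exposed 16 h at 37 C to compounds pinned at 217-fold dilution. Increases relative to DMSO baseline scored.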

[5] = TOX21_p53_BLA_p5_viability: Viability Assessment in the Tox21 HCT-116 p53 Agonism Beta-lactamase Assay, Phase 5 (AID 2283600)
Summary of the method: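 Workflow: seed 4000 cells per well, wait 5 h, add compounds (DMSO, 217-fold dilution), incubate 16 h, load CCF4-AM 2 h, add CellTiter-Glo, read luminescence after 30 min.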

[6] = target: Cellular tumor antigen p53 (Homo sapiens) (UniProt P04637); test: TOX21_p53_BLA_p4_ratio: Tox21 HCT-116 p53 Agonism Beta-lactamase Assay, Ratio, Phase 4 (AID 2283601)
Summary of the method: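 Signal is the blue/green (460nm/530nm) ratio of cleaved versus uncleaved CCF4-AM substrate, read after 2 h substrate loading. Cells were HCT116 carrying the p53-responsive beta-lactamase reporter, dosed 16 h at 37C, 5% CO2; CellTiter-Glo measured in parallel.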

[7] = CCTE_Harrill_HTTr_Viability_MCF7: CCTE's 6-hour Cell Viability Assessment for the High-Throughput Transcriptomics (HTTr) Platform, in MCF-7 cells cultured in DMEM + 10% fetal bovine serum, Harrill Lab (AID 2284010; active = hit-call score of the fitted dose curve at least 0.9, where 1 is the maximum; inactive = score below 0.9)
Summary of the method: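 Read-out is propidium iodide gain of signal by high-content imaging, reflecting membrane integrity loss. Measurements are taken 6 h after dosing, eight concentrations per chemical, with DMSO serving as baseline for bidirectional curve fitting.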

[8] = CCTE_Harrill_HTTr_Apoptosis_MCF7: CCTE's 6-hour Apoptosis Assessment for the High-Throughput Transcriptomics (HTTr) Platform, in MCF-7 cells cultured in DMEM + 10% fetal bovine serum, Harrill Lab (AID 2284011; active = hit-call score of the fitted dose curve at least 0.9, where 1 is the maximum; inactive = score below 0.9)
Summary of the method: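 MCF-7 (DMEM + 10% FBS), 384-well; 8-pt dilution series, 6 h chemical exposure; caspase-3/7 activation via CellEvent Caspase 3/7 Green, HCI; bidirectional fit vs DMSO.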

[9] = CCTE_Harrill_HTTr_CellCount_MCF7: CCTE's Cell Proliferation Assessment for the High-Throughput Transcriptomics (HTTr) Platform, Harrill Lab (AID 2284012);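 note: cells exposed to compound for six hours; intended direction is loss of nuclei count meaning fewer cells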
Summary of the method: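 Cell count served as viability reporter: loss of Hoechst-stained nuclei, counted by high content imaging, marks decreased growth or survival. Exposure was 6 h in MCF-7 cells across eight concentrations, with DMSO as baseline.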

[10] = target: Cellular tumor antigen p53 (Homo sapiens) (UniProt P04637); test: TOX21_p53_BLA_p3_ratio: Tox21 HCT-116 p53 Agonism Beta-lactamase Assay, Ratio, Phase 3 (AID 2283596)
Summary of the method: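 Cells were seeded at 4000/well, rested 5 h at 37C, then dosed with DMSO compound solutions (217-fold dilution) for 16 h. CCF4-AM substrate was loaded for 2 h at room temperature, and the 460/530 nm emission ratio was fitted for gain of signal versus DMSO.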

[11] = target: PGR (gene 5241) (UniProt P06401); test: TOX21_PR_BLA_Followup_Agonist_ratio: Tox21 HEK293 Progesterone Receptor (PR) Agonism Beta-lactamase Follow-Up Assay, Ratio (AID 2283933)
Summary of the method: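 Cells were seeded and held 6 hr before compound addition, exposed for 16 hr at 37C, then given FRET substrate for 2 hr at room temperature. Agonism was scored from the blue/green substrate cleavage ratio against DMSO controls.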

[12] = target: PGR (gene 5241) (UniProt P06401); test: TOX21_PR_BLA_Followup_Antagonist_ratio: Tox21 HEK293 Progesterone Receptor (PR) Antagonism Beta-lactamase Follow-Up Assay, Ratio (AID 2283934);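 note: PR-UAS-bla HEK293T cells stimulated with 1 nM R5020 agonist for 16 hr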
Summary of the method: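 Cells are plated, rested 6 hr, then dosed with test compound in DMSO and challenged with 1 nM promegestone. After 16 hr incubation, substrate loading for 2 h at room temperature precedes fluorescence reading; viability is measured in the same wells.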

[13] = TOX21_PR_BLA_Followup_Agonist_viability: Viability Assessment in the Tox21 HEK293 Progesterone Receptor (PR) Agonism Beta-lactamase Follow-Up Assay (AID 2283935);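 note: signal loss means lower viability so actives are cytotoxic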
Summary of the method: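 Cells were plated in medium with 2% charcoal-stripped FBS and rested 6 hr. Compounds in DMSO were then added for 16 hr at 37C, followed by the FRET substrate step and CellTiter-Glo luminescence after 30 min.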

[14] = target: PGR (gene 5241) (UniProt P06401); test: TOX21_PR_LUC_Followup_Agonist: Tox21 HEK293 Progesterone Receptor (PR) Agonism Luciferase Follow-Up Assay (AID 2283937; active = hit-call score of the fitted dose curve at least 0.9, where 1 is the maximum; inactive = score below 0.9)
Summary of the method: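 Seed HEK293-PR-A-luc cells, wait 5 h, add compounds in DMSO, incubate 16 h at 37C, add ONE-Glo, read luminescence after 30 min. Activity is increase over DMSO controls; run with a viability counter-screen.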

[15] = target: PGR (gene 5241) (UniProt P06401); test: TOX21_PR_LUC_Followup_Antagonist: Tox21 HEK293 Progesterone Receptor (PR) Antagonism Luciferase Follow-Up Assay (AID 2283938);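 note: curve fitted upward as signal gain over DMSO baseline despite antagonist label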
Summary of the method: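 Cells are grown 5 days in charcoal-stripped-FBS assay medium, plated, left 5 h, then dosed with compound and incubated 16 h. ONE-Glo reagent is added and luminescence read after 30 min.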

[16] = TOX21_PR_LUC_Followup_Antagonist_viability: Viability Assessment in the Tox21 HEK293 Progesterone Receptor (PR) Antagonism Luciferase Follow-Up Assay (AID 2283940)
Summary of the method: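 HEK293-PR-A-luc, 3,000 cells/well; 5 h at 37C/0% CO2; compound pin transfer; 16 h incubation; CellTiter-Glo ATP luminescence, signal loss = cytotoxicity.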

[17] = TOX21_PR_LUC_Followup_Agonist_viability: Viability Assessment in the Tox21 HEK293 Progesterone Receptor (PR) Agonism Luciferase Follow-Up Assay (AID 2283941);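 note: loss of signal means cytotoxicity so actives lower viability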
Summary of the method: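 Multiplexed viability endpoint of the PR agonist luciferase follow-up: HEK293-PR-A-luc cells treated 16 h at 37C, with viability scored as decrease in CellTiter-Glo ATP signal.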

[18] = target: THRB (gene 7068) (UniProt P10828); test: TOX21_TRB_BLA_Antagonist_Followup_ratio: Tox21 Thyroid Hormone Receptor beta Antagonism Beta-lactamase (BLA) Follow-Up Assay, Ratio (AID 2283958)
Summary of the method: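 Cells were plated and allowed to attach for 5 h, then dosed with compounds in DMSO at 11 concentrations for 18 h at 37C. Beta-lactamase reporter activity was measured via CCF4-AM FRET as the 460:530 nm ratio.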

[19] = TOX21_TRB_BLA_Antagonist_Followup_viability: Viability Assessment in the Tox21 Thyroid Hormone Receptor beta Antagonism Beta-lactamase (BLA) Follow-Up Assay (AID 2283961)
Summary of the method: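 TRβ-bla HEK293T (human TRβ LBD fused to GAL4 DBD), 3,000 cells/well, 2% charcoal-stripped FBS, phenol red-free medium; 18 h compound exposure, 37C; CellTiter-Glo 30 min RT; luminescence, loss-of-signal readout.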

[20] = target: Retinoic acid receptor RXR-alpha (Homo sapiens) (UniProt P19793); test: TOX21_TR_RXR_BLA_Antagonist_Followup_ratio: Tox21 Thyroid Hormone Receptor beta Retinoid X Receptor alpha (RXRa) Antagonism Beta-lactamase (BLA) Follow-Up Assay, Ratio (AID 2283972)
Summary of the method: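 HEK293T RXRa-bla, 2% charcoal-stripped FBS medium, 16 h compound exposure at 37C, qHTS 11 conc x3. CCF4 FRET ratio ch2/ch1 (460:530), DMSO = baseline, loss-of-signal fit.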

Measured: AC50

Chain of PGR (gene 5241) (P06401 whole entry, looked up): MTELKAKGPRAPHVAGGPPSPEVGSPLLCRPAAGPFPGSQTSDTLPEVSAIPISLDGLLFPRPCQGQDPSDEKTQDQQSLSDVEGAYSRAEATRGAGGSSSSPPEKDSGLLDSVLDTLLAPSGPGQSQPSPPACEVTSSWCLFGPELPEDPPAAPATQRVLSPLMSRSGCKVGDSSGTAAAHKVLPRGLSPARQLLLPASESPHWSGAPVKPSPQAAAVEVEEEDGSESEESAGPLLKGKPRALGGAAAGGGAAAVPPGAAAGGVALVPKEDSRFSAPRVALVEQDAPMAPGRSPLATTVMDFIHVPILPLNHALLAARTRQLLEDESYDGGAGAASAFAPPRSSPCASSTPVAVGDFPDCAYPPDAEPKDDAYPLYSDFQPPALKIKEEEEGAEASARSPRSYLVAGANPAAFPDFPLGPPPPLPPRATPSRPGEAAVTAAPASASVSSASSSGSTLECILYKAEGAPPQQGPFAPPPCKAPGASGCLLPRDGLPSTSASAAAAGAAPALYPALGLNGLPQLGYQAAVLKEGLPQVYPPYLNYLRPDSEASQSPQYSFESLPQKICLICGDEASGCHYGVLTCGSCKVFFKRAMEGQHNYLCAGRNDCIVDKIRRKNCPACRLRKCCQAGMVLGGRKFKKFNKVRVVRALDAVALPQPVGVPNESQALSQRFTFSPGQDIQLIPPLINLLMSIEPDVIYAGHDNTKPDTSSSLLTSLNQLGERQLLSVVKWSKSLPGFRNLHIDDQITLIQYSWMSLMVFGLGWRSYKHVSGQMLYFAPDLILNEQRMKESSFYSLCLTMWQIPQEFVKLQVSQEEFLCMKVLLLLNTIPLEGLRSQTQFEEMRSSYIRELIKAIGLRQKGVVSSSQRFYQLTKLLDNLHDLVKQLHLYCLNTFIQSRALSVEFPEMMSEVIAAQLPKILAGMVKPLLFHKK
Chain of Cellular tumor antigen p53 (Homo sapiens) (P04637 whole entry, looked up): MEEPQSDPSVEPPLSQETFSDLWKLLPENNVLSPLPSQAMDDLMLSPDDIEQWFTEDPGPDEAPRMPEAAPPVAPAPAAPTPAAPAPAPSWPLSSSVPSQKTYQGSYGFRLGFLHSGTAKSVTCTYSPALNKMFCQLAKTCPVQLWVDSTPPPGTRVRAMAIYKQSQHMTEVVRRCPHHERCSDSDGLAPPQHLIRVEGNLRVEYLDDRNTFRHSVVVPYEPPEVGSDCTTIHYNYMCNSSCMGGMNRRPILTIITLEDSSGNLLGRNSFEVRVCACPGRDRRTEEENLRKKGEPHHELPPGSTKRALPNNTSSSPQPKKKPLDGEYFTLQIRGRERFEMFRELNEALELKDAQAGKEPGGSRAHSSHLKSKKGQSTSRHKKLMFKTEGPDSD
Chain of Retinoic acid receptor RXR-alpha (Homo sapiens) (P19793 whole entry, looked up): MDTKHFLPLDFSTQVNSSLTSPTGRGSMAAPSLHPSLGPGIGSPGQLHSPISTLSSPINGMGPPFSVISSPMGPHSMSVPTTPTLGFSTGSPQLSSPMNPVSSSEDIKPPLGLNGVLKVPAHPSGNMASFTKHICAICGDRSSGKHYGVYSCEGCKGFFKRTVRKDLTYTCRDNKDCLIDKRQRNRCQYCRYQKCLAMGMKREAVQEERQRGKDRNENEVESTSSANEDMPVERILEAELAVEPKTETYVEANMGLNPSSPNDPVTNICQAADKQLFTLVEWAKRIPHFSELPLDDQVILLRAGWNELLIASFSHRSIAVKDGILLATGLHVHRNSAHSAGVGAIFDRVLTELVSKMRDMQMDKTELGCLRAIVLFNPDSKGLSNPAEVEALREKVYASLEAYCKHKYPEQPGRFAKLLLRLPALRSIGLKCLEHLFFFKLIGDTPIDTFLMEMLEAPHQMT
Chain of THRB (gene 7068) (P10828 whole entry, looked up): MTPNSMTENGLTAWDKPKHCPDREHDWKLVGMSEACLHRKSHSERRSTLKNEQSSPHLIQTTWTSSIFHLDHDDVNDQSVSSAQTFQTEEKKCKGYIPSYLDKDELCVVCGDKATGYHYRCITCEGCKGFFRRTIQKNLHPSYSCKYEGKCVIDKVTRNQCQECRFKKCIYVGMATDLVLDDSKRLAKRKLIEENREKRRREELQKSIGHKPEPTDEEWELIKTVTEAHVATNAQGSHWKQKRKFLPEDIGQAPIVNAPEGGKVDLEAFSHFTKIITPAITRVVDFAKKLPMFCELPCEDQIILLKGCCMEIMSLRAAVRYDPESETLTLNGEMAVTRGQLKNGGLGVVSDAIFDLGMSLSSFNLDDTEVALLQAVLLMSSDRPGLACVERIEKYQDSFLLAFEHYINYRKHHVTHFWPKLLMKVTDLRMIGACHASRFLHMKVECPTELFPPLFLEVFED

COC[C@H](c1ccc(C(F)(F)F)cc1)N1CCN(C2(C)CCN(C(=O)c3c(C)ncnc3C)CC2)C[C@H]1C
inactive: [1] | [2] | [3] | [4] | [5] | [6]

C=CC1CC2C=CC1C2 (stereo not given)
inactive: [1] | [2] | [3] | [4] | [5] | [6]

CN(Cc1ccccc1)Cc1ccccc1
inactive: [1] | [2] | [3] | [4] | [6]

CCc1ccccc1CC
inactive: [1] | [2] | [3] | [4] | [6] | [7] | [8] | [9]

C[C@H](Cc1ccc(O)c(O)c1)[C@@H](C)Cc1ccc(O)c(O)c1
inactive: [1] | [2] | [4] | [6]
active: [3] 25900 nM

O=C(CCCCCCCCCCCCC1CCCC1)Nc1ccc(S(=O)(=O)c2ccc(NC(=O)CCCCCCCCCCCCC3CCCC3)cc2)cc1
inactive: [1] | [2] | [3] | [4] | [6]

CN[C@H](CC(C)C)C(=O)N[C@H]1C(=O)N[C@@H](CC(N)=O)C(=O)N[C@H]2C(=O)N[C@H]3C(=O)N[C@H](C(=O)N[C@H](C(=O)O)c4cc(O)cc(O)c4-c4cc3ccc4O)[C@H](O)c3ccc(c(Cl)c3)Oc3cc2cc(c3O[C@@H]2O[C@H](CO)[C@@H](O)[C@H](O)[C@H]2O[C@H]2C[C@](C)(N)[C@H](O)[C@H](C)O2)Oc2ccc(cc2Cl)[C@H]1O
inactive: [1] | [10] | [3] | [5] | [6]

COC(=O)CCC(=O)CN
inactive: [2] | [10] | [5]

CC(=O)OCC(=O)[C@@]1(O)CC[C@H]2[C@@H]3CCC4=CC(=O)C=C[C@]4(C)[C@H]3[C@@H](O)C[C@@]21C
inactive: [11] | [12] | [13] | [15] | [16] | [17]
active: [14] 2280 nM

COc1c(N2C[C@@H]3CCCN[C@@H]3C2)c(F)cc2c(=O)c(C(=O)O)cn(C3CC3)c12
inactive: [1] | [4] | [6]

c1ccc(CCNc2nc(-c3ccccc3)cs2)cc1
inactive: [1] | [3] | [4] | [5]

CC(C)(O)CCCC1=CCC(C=O)CC1 (stereo not given)
inactive: [1] | [10] | [3] | [5]

NC(=O)CC[C@@H]1NC(=O)[C@H](Cc2ccccc2)NC(=O)[C@H](Cc2ccc(O)cc2)NC(=O)CCSSC[C@@H](C(=O)N2CCC[C@H]2C(=O)N[C@@H](CCCN=C(N)N)C(=O)NCC(N)=O)NC(=O)[C@H](CC(N)=O)NC1=O
inactive: [1] | [10] | [4] | [6]

O=C1c2ccccc2CN2C(=O)c3ccccc3CN12
inactive: [3] | [4] | [6]

Nc1nnc(-c2cccc(Cl)c2Cl)c(N)n1
inactive: [2] | [10] | [6]

CCOc1ccccc1C(N)=O
inactive: [1] | [10] | [3] | [4] | [5] | [6]

CCC[C@@]1(CCc2ccccc2)CC(O)=C([C@H](CC)c2cccc(NS(=O)(=O)c3ccc(C(F)(F)F)cn3)c2)C(=O)O1
inactive: [1] | [10] | [3] | [4] | [5] | [6] | [18] | [19] | [20]

COc1ccccc1N1CCN(CCCNc2cc(=O)n(C)c(=O)n2C)CC1
inactive: [1] | [10] | [3] | [5] | [6]

CC(=O)OC[C@H]1O[C@@H](n2ncc(=O)[nH]c2=O)[C@H](OC(C)=O)[C@@H]1OC(C)=O
inactive: [3] | [5]
active: [1] 2040 nM | [10] 3150 nM | [4] 2020 nM | [6] 2610 nM

O=C(Cc1cccs1)N[C@@H]1C(=O)N2C(C(=O)[O-])=C(C[n+]3ccccc3)CS[C@H]12
inactive: [4] | [5] | [6]

C=CS(=O)(=O)O
inactive: [1] | [3] | [4] | [5] | [6]

O=C[C@H](O)[C@@H](O)[C@H](O)[C@H](O)CO
inactive: [1] | [10] | [3] | [5]

NC(N)=NN=Cc1c(Cl)cccc1Cl
inactive: [2] | [10] | [3] | [4] | [5] | [6]

Cc1ccc(C(=O)C(C)CN2CCCCC2)cc1 (stereo not given)
inactive: [2] | [10] | [3] | [4] | [5] | [6]

CN1CCCCC1CCN1c2ccccc2Sc2ccc(S(C)=O)cc21 (stereo not given)
inactive: [1] | [10] | [4] | [6]

CC[N+](CC)(CC)CCOc1ccc(/C=C/c2ccccc2)cc1
inactive: [2] | [10] | [4] | [5] | [6]
